Source: PubChem BioAssay (NCATS)
Records with an inconclusive call do not appear. Unmarked numbers belong to inactive results. Calls of active or inactive are those of the source. Calls come from the whole dose curve; as a rule, active = well fitted inhibition curve with a large enough effect; inconclusive = small, poorly fitted or top-dose-only effect; inactive = flat fitted curve, though single readings scatter.

test: P-glycoprotein substrates identified in KB-8-5-11 adenocarcinoma cell line, qHTS therapeutic library screen (AID 1346987); conditions: KB-8-5-11 (P-gp overexpressing) viability, CellTiter-Glo, 72 h; series mostly up to 44.5 µM; activity change, negative = cytotoxicity: at the top concentration; note: nearly all actives have a fitted effect of over 65% in size
Procedure, shortened: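 Human cervical adenocarcinoma KB-8-5-11 cells, selected in colchicine to over-express P-gp and assayed without it, were exposed for 72 h to titrated compounds. An ATP-based luminescent viability signal gave AC50.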
% is set by controls: 0 for no effect and ±100 for the full control effect; potency is the fitted concentration of half-maximal effect.

In order of falling “activity change, negative = cytotoxicity” value:
1. O=C(O)[C@H]1CN(C/C=C/P(=O)(O)O)CCN1  18.4%
2. Cc1cccc(C)c1NC(=O)NC1=CCCN1C  10.7%
3. O=C(Cc1cccs1)N[C@@H]1C(=O)N2C(C(=O)[O-])=C(C[n+]3ccccc3)CS[C@H]12  10.6%
4. CCCCC/C=C\CCC(=O)N[C@H]1[C@H](Oc2c3cc4cc2Oc2ccc(cc2Cl)[C@@H](O[C@@H]2O[C@H](CO)[C@@H](O)[C@H](O)[C@H]2NC(C)=O)[C@@H]2NC(=O)[C@H](NC(=O)[C@@H]4NC(=O)[C@H]4NC(=O)[C@@H](Cc5ccc(c(Cl)c5)O3)NC(=O)[C@H](N)c3ccc(O)c(c3)Oc3cc(O)cc4c3)c3ccc(O)c(c3)-c3c(O[C@H]4O[C@H](CO)[C@@H](O)[C@H](O)[C@@H]4O)cc(O)cc3[C@@H](C(=O)O)NC2=O)O[C@H](CO)[C@@H](O)[C@@H]1O  8.28%
5. CNC(=O)c1c(I)c(C(=O)NCC(=O)Nc2c(I)c(C(=O)O)c(I)c(C(=O)NCCO)c2I)c(I)c(N(C)C(C)=O)c1I  5.94%
6. CCC(Oc1ccccc1)C(=O)N[C@@H]1C(=O)N2[C@@H]1SC(C)(C)[C@@H]2C(=O)O (some centres undefined)  4.83%
7. CNCC(=O)N[C@@H](CCCN=C(N)N)C(=O)N[C@H](C(=O)N[C@@H](Cc1ccc(O)cc1)C(=O)N[C@H](C(=O)N[C@@H](Cc1cnc[nH]1)C(=O)N1CCC[C@H]1C(=O)N[C@@H](C)C(=O)O)C(C)C)C(C)C  4.48%
8. CCOC(C)OCC  4.31%
9. Nc1nc(=O)n([C@@H]2CS[C@H](CO)O2)cc1F  3.71%
10. CC1C(=O)CC2C3(C)CCC2(C(C)C(=O)O)C(=O)C13 (centres undefined)  3.21%
11. C[C@@H]1O[C@@H](OC[C@H]2O[C@@H](Oc3c(-c4ccc(OCCO)c(OCCO)c4)oc4cc(OCCO)cc(O)c4c3=O)[C@H](O)[C@@H](O)[C@@H]2O)[C@H](O)[C@H](O)[C@H]1O  1.82%
12. Cc1c(Cl)cccc1Nc1ncccc1C(=O)O  0.913%
13. CCN(CC)CCOc1ccccc1OC  0.728%
14. O=C(OC1C[C@@H]2CC3C[C@H](C1)N2CC3=O)c1c[nH]c2ccccc12 (some centres undefined)  0.42%
15. COc1ccc(/C=N/NC(=O)c2ccncc2)c(C(=O)O)c1OC  0.157%
16. O=C1N=C2SCCN2C(=O)C1Cc1ccc(Cl)cc1 (centres undefined)  -0.0165%
17. OC[C@H]1O[C@@H](O[C@H]2[C@H](O)[C@@H](O)[C@H](O)O[C@@H]2CO)[C@H](O)[C@@H](O)[C@@H]1O  -0.0798%
18. C[S+](C)CCC(N)C(=O)O (centres undefined)  -0.926%
19. C[Si](C)(C)O[Si](C)(C)C  -1.31%
20. CCCCO  -2.07%
21. CCC(=O)OC(OP(=O)(CCCCc1ccccc1)CC(=O)N1C[C@H](C2CCCCC2)C[C@H]1C(=O)O)C(C)C (some centres undefined)  -2.63%
22. CCN(CC)CCOC[C@H]1O[C@@H](O)[C@H](OCCN(CC)CC)[C@@H](O)[C@@H]1O  -3.49%
23. CC(CNC(=O)c1cccnc1)NC(=O)c1cccnc1 (centres undefined)  -4.55%
24. CC(=O)[O][Al][O]C(C)=O  -6.98%
25. C[C@H](NCCc1ccc(O)cc1)[C@H](O)c1ccc(O)cc1  -7.86%
26. OCc1ccccc1  -9.94%
27. CC(C)c1ncc([N+](=O)[O-])n1C  -10.5%
28. CC(=O)OCC(=O)[C@@]1(O)CC[C@H]2[C@@H]3CCC4=CC(=O)CC[C@]4(C)C3=CC[C@@]21C  -11.2%
29. F[Si-2](F)(F)(F)(F)F  -13.9%
30. CC(C)[C@@H](C)/C=C/[C@@H](C)[C@H]1CC[C@H]2/C(=C/C=C3\C[C@@H](O)CC[C@@H]3C)CCC[C@]12C  -25.2%
31. COC(=O)[C@@H](N)CS  -28.8%
32. COc1ccc2c(=O)c(C)c(-c3ccccc3)oc2c1CN(C)C  -31.7%

With C[C@]12CC[C@@H]3c4ccc(O)cc4CC[C@H]3[C@@H]1CC[C@@H]2OP(=O)(O)O the Potency was 20.6 µM (active).
In the case of CC(C)(C)CC(C)(C)c1ccc(OCCO)cc1, the Potency is reported as 13 µM (active).
For C[C@]12CC[C@@H]3c4ccc(OC(=O)c5ccccc5)cc4CC[C@H]3[C@@H]1CC[C@@H]2O, the Potency was 4.61 µM (active).
For COc1ccc(C[C@H](C)NC[C@@H](O)c2ccc(O)c(NC=O)c2)cc1, the Potency was “inactive”.

In order of falling “activity change, negative = cytotoxicity” value:
1. CN[C@@H]1[C@@H](O)[C@@H](O[C@@H]2[C@@H](O)[C@H](OC3OC(CN)=CCC3N)[C@@H](N)C[C@H]2N)OC[C@]1(C)O (some centres undefined)  7.22% [at 17.3 µM]
2. CC(C)(O/N=C(\C(=O)N[C@@H]1C(=O)N2C(C(=O)[O-])=C(C[n+]3ccccc3)CS[C@H]12)c1csc(N)n1)C(=O)O  2.94% [at 17.3 µM]
3. COc1ccc([C@@H]2CC(=O)c3c(O)cc(O[C@@H]4O[C@H](CO[C@@H]5O[C@@H](C)[C@H](O)[C@@H](O)[C@H]5O)[C@@H](O)[C@H](O)[C@H]4O)cc3O2)cc1O  0.453% [at 17.3 µM]
